Laboratory results published in paper PMC13494018.

B1: design_604_3e0b3014-b333-46f1-8adc-d7f0bf8048fa_1332_dldesign_0_cycle1_af2pred (protein)
chain: EEVKEYLAKLSAEAYELLAEAEVLYKKTGSEKAKEAKELAKEALKELKEAGKLLEEDPEKAKEKAKIGEEKLKKAKEILEEIYKE
B2: design_604_3e0b3014-b333-46f1-8adc-d7f0bf8048fa_1413_dldesign_0_cycle1_af2pred (protein)
chain: EEEKEKRAEEKRKEIEELAKLAAENKEKGEKAVEKAKELVEKADEEEAPALAKALSRLVAAAYAVDEEVADKAFEAYALAWKKAQ
B3: design_604_3e0b3014-b333-46f1-8adc-d7f0bf8048fa_1604_dldesign_0_cycle1_af2pred (protein)
chain: MKDAEKLDEINKLSAEAGKLLKEAAKKDPSRKAELEAAAKEAAKKFDEAYDLFEKDPDAGLALAKEAYKEVKKLVEA
B4: design_604_3e0b3014-b333-46f1-8adc-d7f0bf8048fa_1215_dldesign_0_cycle1_af2pred (protein)
chain: SRVEELGKRLANKGKKYSLDDAADFGAEMAIMAGLTEEEAEAAFKYAAEIDPSFAEAMKKGLALYKELTA
B5: design_604_3e0b3014-b333-46f1-8adc-d7f0bf8048fa_1712_dldesign_0_cycle1_af2pred (protein)
chain: SEEGQKVLEKIEELRKEAEKFAKENKENGPKFARELAKKMRELAEKAKKEYGWNQEILNKASKVVHEARQLANEAEVEAKK
B6: design_604_3e0b3014-b333-46f1-8adc-d7f0bf8048fa_1074_dldesign_0_cycle1_af2pred (protein)
chain: DPAEERVEKARKEMEKAVEKYAEKGKKENLNLAYAEAIREISRIAKELVKEIGEEVRERALKIKEEQLKKLEKLEKEA
B7: design_604_3e0b3014-b333-46f1-8adc-d7f0bf8048fa_1261_dldesign_0_cycle1_af2pred (protein)
chain: EAEKAAKKAEEVGKKAVKEVKKAVEEGLPKEELSKVVHEEIQKITEASTEAARIAEEKAGKEAGEKVLKAGEEARKKLIAIAKE
B8: design_604_3e0b3014-b333-46f1-8adc-d7f0bf8048fa_936_dldesign_0_cycle1_af2pred (protein)
chain: MEEAKEKAKEQIKKLKEAAEKAVKVYKEIGKEEEAKKIKEEAKKAEKEAEKLLEKDPYEGAQLAQEALAEAKAELSRAEKELKK
B9: design_604_3e0b3014-b333-46f1-8adc-d7f0bf8048fa_1479_dldesign_0_cycle1_af2pred (protein)
chain: MEEEVKKAKEKIEKLEKAALKTIDILEESAKLGDDISGIKTAAKAAEKEFGKLAKEYPGAAAYAKEAEKKVVDYANKAIKAAKAAK
B10: design_604_3e0b3014-b333-46f1-8adc-d7f0bf8048fa_1397_dldesign_0_cycle1_af2pred (protein)
chain: SENELTEEAVSLAARVSKRANELGKKTGSEELLKLSEEAKELRDKIVDDPSTAEEALKKVKELEKRIEELTAA
B11: design_604_3e0b3014-b333-46f1-8adc-d7f0bf8048fa_1084_dldesign_0_cycle1_af2pred (protein)
chain: SPAAAAAAVQYAAFDAIAAATDAATVKAIADAAVAALAAAAAADPAHAEQYAKAAAAIKSFADAAIKALK
B12: design_604_3e0b3014-b333-46f1-8adc-d7f0bf8048fa_1191_dldesign_0_cycle1_af2pred (protein)
chain: EEKKKEIEELKKKVSKAQLELTDLAAKQDISKKDLEEKVQEAIRKAAKLGKIADEAVAKGEEYYPEAKKALEEALKVLEEAKKAVEEA
B13: design_604_3e0b3014-b333-46f1-8adc-d7f0bf8048fa_1395_dldesign_0_cycle1_af2pred (protein)
chain: AEKEELIAKAKEIAAKSAEVAKEAKKLGKDAAEAETTAKEAQKTAEEAIKKAEAGEIDVETLKKLVSKAAGLYYEAKSYLEVVKKKKE
B14: design_604_3e0b3014-b333-46f1-8adc-d7f0bf8048fa_1128_dldesign_0_cycle1_af2pred (protein)
chain: MAEKEAQLKKIEEEKKKVSEKFFEAFELASSKELASEISKKSKEANELFKKGREDPSIADKTMEEAKKIAEEALEKAKKEKEA
B15: design_604_3e0b3014-b333-46f1-8adc-d7f0bf8048fa_962_dldesign_0_cycle1_af2pred (protein)
chain: HHKKEKAKKVAELLEKARELAEKEGPEAAKPLIVEARSLAFEVDSELGRKIAKAGLLILKDLEKGLKILKEVQEEFKKIA
B16: design_604_3e0b3014-b333-46f1-8adc-d7f0bf8048fa_1621_dldesign_0_cycle1_af2pred (protein)
chain: MEAEKRNEEYAKEVEELYKKVLDGDIEEDKEALKKAEKLLEEAEADPEMKEEVLKGLRAAVRMAKASIEAEEKR
B17: design_604_3e0b3014-b333-46f1-8adc-d7f0bf8048fa_1627_dldesign_0_cycle1_af2pred (protein)
chain: ENLEKAKAADEKAKKFEDKAKEYEAKGKAEGKKYLYKAAAYYYAAAHAYNVAAKYYEKEGKAEEAAAAKAKAKEAEAKGNELAAK
B18: design_604_3e0b3014-b333-46f1-8adc-d7f0bf8048fa_739_dldesign_0_cycle1_af2pred (protein)
chain: KEEILKEAKKLKEEAVKKAKEGNAEEGRKARKEFLEEMKKMAEKGDKKEISKITHEALEKIAEAIQEAKEKARKEEEEKK
B19: design_604_3e0b3014-b333-46f1-8adc-d7f0bf8048fa_1571_dldesign_0_cycle1_af2pred (protein)
chain: DPKQLLSDARDQITELFFEAGKEAVPYNRKVVAALKAGDLDAALAAVEEFQKEYPEVGAKAKAVMDKAIAAAKAA
B20: design_604_3e0b3014-b333-46f1-8adc-d7f0bf8048fa_1498_dldesign_0_cycle1_af2pred (protein)
chain: SEKEKEEEERKKLAEEERAAAKAALAAAKAAAQKGDVAAAIAAAQEARIHASAYAQYLKTEEAKKERDAIVAAAKAAVAAAKAA
B21: design_604_3e0b3014-b333-46f1-8adc-d7f0bf8048fa_1534_dldesign_0_cycle1_af2pred (protein)
chain: KTEAIQKFADTLSEIIKLAAEAGKKSGKTAEYQALIEGALSGDFETAVKNAKEAAKLAKKDDPELGKKIEEAAKKLAEYAKKVLES
B22: design_604_3e0b3014-b333-46f1-8adc-d7f0bf8048fa_844_dldesign_0_cycle1_af2pred (protein)
chain: EEEKLKEAEKHLEKMIEILKEAAKKGYAKEEVELVKGDEETRKKGVYNAMGNVITGEGKEGVETARKISRYAKKSEELRKA
B23: design_604_3e0b3014-b333-46f1-8adc-d7f0bf8048fa_941_dldesign_0_cycle1_af2pred (protein)
chain: SLLDEAVALLAAANPALAPEFEKLARELQGYLDLAKDYPEIAPVMLKRATRVGEELVAVAAEAGPEVAEVATAAVEEVLAAIK
B24: design_604_3e0b3014-b333-46f1-8adc-d7f0bf8048fa_1221_dldesign_0_cycle1_af2pred (protein)
chain: AEMEERKAKGLEQAERLAERAKEAGKLNPEKAAELLGKAEAMLAKVRAMDNEAQWAEAAKEAAKLRELIAEAETEARRKKEEE
B25: design_604_3e0b3014-b333-46f1-8adc-d7f0bf8048fa_1429_dldesign_0_cycle1_af2pred (protein)
chain: DKQVISNKAKAQAERAKQAAKNILKTGDASLAPKVKEIAKKAEKAAKEAEKAGDKESAKEAKKAAKEAKKAAKKVEE
B26: design_604_3e0b3014-b333-46f1-8adc-d7f0bf8048fa_1248_dldesign_0_cycle1_af2pred (protein)
chain: NAYEEAKKAVDEMEKAMKALAKADPSLADEMKDKIATARKRLEAAKTDEEYKKVAEEAKKAKAAAQSILDALKKN
B27: design_604_3e0b3014-b333-46f1-8adc-d7f0bf8048fa_1013_dldesign_0_cycle1_af2pred (protein)
chain: SLEEILKEVKAENERLTARIEAAYERGLAAIAAGDLKAASAAAGEIAEARAEAALINTRYGNVAKEVEDKARELLREVRAAGKA
B28: design_604_3e0b3014-b333-46f1-8adc-d7f0bf8048fa_818_dldesign_0_cycle1_af2pred (protein)
chain: EEVEKKSEEVKKLLEEGAKTTTIDAQLAASEAVELAEELMKKDPEKGLKVAEVVLKEAEKLLKANPGVGELTIKRAEKVIKRAKE
B29: design_604_3e0b3014-b333-46f1-8adc-d7f0bf8048fa_762_dldesign_0_cycle1_af2pred (protein)
chain: SKKVYELYAEAKLEQIKRAKELAPKGDPKLAAERAEKLAKEAKEAAKKAGEEGEKIAKEAEKEAEALKKEV
B30: design_604_3e0b3014-b333-46f1-8adc-d7f0bf8048fa_841_dldesign_0_cycle1_af2pred (protein)
chain: AELEKAIKEANALRDKALDNVGNPEEAQKYIDELKEKAKKAAELGGPEVAKEAEKMIKALEDTLEKAKKILE
B31: design_604_3e0b3014-b333-46f1-8adc-d7f0bf8048fa_1186_dldesign_0_cycle1_af2pred (protein)
chain: SMSKELAEKIRKAIREIREAAERAIAEARRLVEEGRVEEGLAVLEEAEKEFRELAKKWEGYAASGVAENGAAALRAVREEIE
B32: design_604_3e0b3014-b333-46f1-8adc-d7f0bf8048fa_1004_dldesign_0_cycle1_af2pred (protein)
chain: AAAEAARKAEVAKKSKELAKQIAENASDEEKRKALLAEMRALAEAGTPEEAAIVVEEVHKGYEEAAEKLVEERR
B33: design_604_3e0b3014-b333-46f1-8adc-d7f0bf8048fa_1117_dldesign_0_cycle1_af2pred (protein)
chain: MEGIETSDLLSKAIKTGKEAYKELKEVGTEEEAEKFKEEMVKKLFEAADADIEESKKLLKELLKEAEEKLEEAKKRKA
B34: design_604_3e0b3014-b333-46f1-8adc-d7f0bf8048fa_950_dldesign_0_cycle1_af2pred (protein)
chain: AEEALKKAEEYAAKGDEYAAKGEAYEKSGDKLEEAAKYYAKAASYYLLAANAYLAAGNEEKAKEAEAKAEEAAEKATEAYQKASA
B35: design_604_3e0b3014-b333-46f1-8adc-d7f0bf8048fa_1344_dldesign_0_cycle1_af2pred (protein)
chain: KEKQKELLLESAVEEAEKAAKLLKDPELGKRLLTAVKAAKEDVSKAPEAAAVAREVGAKEPEASLEASAAAASLLSAYRIAKS
B36: design_604_3e0b3014-b333-46f1-8adc-d7f0bf8048fa_1387_dldesign_0_cycle1_af2pred (protein)
chain: ELDALVRAAIGEAVVFVLGPAAAPAAERIAAATPEEAKALLEEIAATQTPYQAAELLHTARAFAAYAETKYS
B37: design_604_3e0b3014-b333-46f1-8adc-d7f0bf8048fa_1067_dldesign_0_cycle1_af2pred (protein)
chain: SEIEKGEALLKEDPEWAKAASDALGKIAEDPEEGEKYAKEVIEKVLKEDPEKGPLMAKAIEERSEKLKKRVEEALERAK
B38: design_604_3e0b3014-b333-46f1-8adc-d7f0bf8048fa_1827_dldesign_0_cycle1_af2pred (protein)
chain: MTHEEINAASYALRALTRAARDVPEAAAEFEAQIDFLMSGSIEEGVEKVIALAEKYRDRLSPEALALFEKAKEYLEKAK

Target: VTCN1, Q7Z7D3
Sequence (Q7Z7D3 whole entry): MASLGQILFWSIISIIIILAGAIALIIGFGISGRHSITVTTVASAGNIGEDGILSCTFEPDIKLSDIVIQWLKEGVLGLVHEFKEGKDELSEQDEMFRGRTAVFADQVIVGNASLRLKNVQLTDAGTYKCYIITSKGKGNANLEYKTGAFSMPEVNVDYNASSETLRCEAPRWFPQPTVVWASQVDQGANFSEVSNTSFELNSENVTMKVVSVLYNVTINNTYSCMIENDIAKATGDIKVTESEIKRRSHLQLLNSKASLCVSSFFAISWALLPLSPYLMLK

Binding in a display sort, inactive:
B1 not found, B2 not found, B3 not found, B4 not found, B5 not found, B6 not found, B7 not found, B8 not found, B9 not found, B10 not found, B11 not found, B12 not found, B13 not found, B14 not found, B15 not found, B16 not found, B17 not found, B18 not found, B19 not found, B20 not found, B21 not found, B22 not found, B23 not found, B24 not found, B25 not found, B26 not found, B27 not found, B28 not found, B29 not found, B30 not found, B31 not found, B32 not found, B33 not found, B34 not found, B35 not found, B36 not found, B37 not found, B38 not found
